# A549 viability = A549 cytotoxicity, counter-screen for Nrf2 inhibitors. A549 ARE-Fluc cells, CellTiter-Fluor viability, 18-24 h. Potency, µM (titrated, usually from 46 µM), usual class: inhibitors. actives 0.16% (n = 390,000). AID 504648
#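 A549 ARE_Fluc cells in 5% FBS OPTI-MEM were exposed to compounds in concentration-response for 18-24 h at 37 deg C. Viability was read by CellTiter-Fluor fluorescence (Ex 405/Em 525) after 30 min, before the luciferase read.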
# Nrf2 ARE act = activates Nrf2 signaling; AID 624171; AREc32 ARE-luciferase reporter (MCF7-derived line), luminescence, 24 h; actives 0.31% (n = 410,000); Potency, µM (series often up to 46.1 µM), usual class: activators; further: nearly all actives have a fitted effect of over 65% in size
#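 Luminescent ARE reporter assay in AREc32_Fluc cells: overnight plating at 37 deg C, 24 hr compound incubation, Steady-Glo added, 30 min RT before reading.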
# Nrf2 inh = inhibitors of Nrf2 signaling. AID 504444. A549 ARE-Fluc reporter, luciferase luminescence, 18-24 h. actives 2.1% (n = 360,000). Potency, µM (highest dose often 46 µM), most hits filed as inhibitors; further: nearly all actives have a fitted effect of over 60% in size
#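 In this cell-based qHTS, ARE-driven firefly luciferase in A549 cells reports Nrf2 activity; the luminescent signal after BugLite lysis is the measured value, with a prior CellTiter-Fluor read for cell health.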
# ALOX12 inh = blocks human arachidonate 12S-lipoxygenase. AID 1671190. P18054. actives 1.1% (n = 580,000). Potency, µM (series often up to 108 µM), hits mostly inhibitors. purified 12hLO, xylenol orange hydroperoxide absorbance
#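 Purified human 12hLO at 150 nM in 25 mM Hepes, 0.01% Triton X-100, pH 7.0, preincubated 15 min at room temperature with compound. Reaction started with 40 uM arachidonic acid, 30 min at room temperature. Hydroperoxide measured by Fe-xylenol orange, 573/405 nm absorbance ratio.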
# LDHA block = blocks human lactate dehydrogenase A; P00338; purified LDHA, NADH/diaphorase-resazurin fluorescence; stronger effect = lower value; activity change, % (values are at about 110 or 230 µM); actives 0.15% (n = 480,000); AID 1347041; in the data active means activity change below about -30%; inconclusive means mostly about -25% to -30%
#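 Enzyme activity of human lactate dehydrogenase 5 (2 nM; 0.06 mM NADH, 0.2 mM pyruvate, 5 min, RT) is measured via a resazurin/diaphorase fluorescence readout of residual NADH.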
# ERG-DNA inh = blocks human ERG Ets domain binding to DNA; P11308; fluorescence polarization, His-ERG Ets domain / labelled DNA; Potency, µM (doses to about 76.9 µM), most hits filed as inhibitors; actives 0.028% (n = 370,000); active means well fitted inhibition curve with a large enough effect in the polarisation, with a control signal flat; inconclusive means small, poorly fitted or top-dose-only effect, or effect the other way, or a change in a side signal; inactive means no such curve, though single readings can be large or run the other way; the % refers to the polarisation;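 further: polarization taken with two DNA probes labelled with fluorescein and Texas red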
# Target sequence (P11308 whole entry, looked up, the tested form may be a part): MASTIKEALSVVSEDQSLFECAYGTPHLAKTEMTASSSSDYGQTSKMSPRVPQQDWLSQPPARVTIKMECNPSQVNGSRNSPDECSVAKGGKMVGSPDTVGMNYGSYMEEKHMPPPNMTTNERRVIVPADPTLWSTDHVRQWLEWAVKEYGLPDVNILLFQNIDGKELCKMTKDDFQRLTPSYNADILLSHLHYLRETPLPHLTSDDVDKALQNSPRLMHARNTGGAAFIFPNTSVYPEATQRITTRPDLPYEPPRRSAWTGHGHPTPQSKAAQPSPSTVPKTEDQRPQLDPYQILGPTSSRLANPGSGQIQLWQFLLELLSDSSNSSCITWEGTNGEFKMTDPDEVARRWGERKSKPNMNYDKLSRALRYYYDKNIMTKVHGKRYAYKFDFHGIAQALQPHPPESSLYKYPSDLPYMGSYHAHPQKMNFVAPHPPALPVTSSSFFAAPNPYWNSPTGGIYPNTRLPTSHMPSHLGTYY
#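 His-tagged ERG Ets domain (1 uM in the protein solution; 300mM KCl, 50mM Tris-HCl, 1mM EDTA, 1mM DTT, pH 7.5) received compound, then a probe mix of 5 nM fluorescein-DNA and 100nM Texas-615-DNA. Fluorescence polarization was read for both dyes.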
# A number is an active result; - = inactive; ? = inconclusive; . = not tested or not shown; ! = not confirmed by another sample. An excerpt weighted towards active compounds, which were near 2.7% of everything screened. Unless noted, the call rests on the fitted dose curve; in most records, active means well fitted curve in the direction sought with a large enough effect; inconclusive means small, poorly fitted or top-dose-only effect, or another doubt; inactive means no such curve, though single readings can be large; an effect the other way counts as inactive or inconclusive.
SMILES,A549 viability,Nrf2 ARE act,Nrf2 inh,ALOX12 inh,LDHA block,ERG-DNA inh
COc1cc(NC(=S)NC(=O)c2ccc(C)cc2C)ccc1NC(=O)c1cccs1,-,-,-,5.01µM,-,-
O=C(NCc1ccncc1)C(=O)N/N=C/c1ccc(OCc2ccccc2)cc1,-,-,-,-,-,-
Cc1ccc(C2C(C#N)=C(N)OC3=C2C(=O)CC(c2ccccc2Cl)C3)cc1 (stereo not given),.,.,.,?,-,.
COc1ccc(NC(=O)CSC2=C(C#N)C(c3ccco3)C3=C(CCCC3=O)N2)c(OC)c1 (stereo not given),-,-,-,17.8µM,-,-
NCC(=O)N1CCCC(N2CCN(c3cccc(C(F)(F)F)c3)CC2)C1 (stereo not given),.,.,.,-,.,.
Cc1c(C(=O)NNC(=O)c2csc(N3CCOCC3)n2)oc2ccccc12,-,-,-,-,-,-
O=C(NC(=S)NCC1CCCO1)c1ccc(Cl)cc1 (stereo not given),-,-,-,40µM,-,-
Cc1cc(NS(=O)(=O)c2ccc(NC(=S)NC(=O)c3ccc(C(C)(C)C)cc3)cc2)no1,-,-,-,7.1µM,-,-
CCN(CC)S(=O)(=O)c1ccc(-c2nc(C#N)c(NCC(C)C)o2)cc1,.,.,.,-,-,.
C#CCN(C[C@H]1[C@H](OC(=O)NC2CC2)[C@H](OC(=O)NC2CC2)C[C@H]2C(=O)N(c3ccccc3)C(=O)[C@@H]12)S(=O)(=O)c1ccc(C)cc1,.,-,.,-,-,.
CCOc1cc(/C=C/C(=O)c2ccc(C)cc2)cc(Cl)c1O,.,.,.,22.4µM,-,.
CCOC(=O)C(=O)Nc1ccccc1OC,.,.,.,-,-,.
O=C(COc1ccc(C(=O)c2ccc(F)cc2)cc1)Nc1cccc(S(=O)(=O)N2CCOCC2)c1,-,-,23µM,-,-,-
CC1(OC(=O)c2ccco2)C(=O)C=C2C=C(C3CC3)OC=C2C1=O (stereo not given),-,-,-,44.7µM,-,?
O=C(N/N=C/c1cccc(O)c1)c1ccc2c(c1)OCCO2,-,-,0.411µM,-,-,-
C=CC(=O)NCC1OCCc2ccccc21 (stereo not given),-,-,-,?,-,-
Cc1cc2nc3n(c(=O)c2n1CC(=O)Nc1ccc(Cl)cc1F)CCCC3,.,.,.,22µM,.,.
CC(C(=O)N(C)Cc1ccccc1)N(c1ccc(Oc2ccccc2)cc1)S(C)(=O)=O (stereo not given),.,.,.,-,-,.
O=C(CSCc1ccccc1)NNC(=S)NC1CC1,.,.,.,-,-,.
CC(C)Cn1c(-c2csc(C(C)C)c2)n[nH]c1=S,-,-,?,39.8µM,-,-
Cc1ccc(Cc2c(-c3ccco3)nc3c4ccccc4ccn23)cc1,.,?,.,5.01µM,-,.
CC(C)(C)OC(=O)NCCCCCNC(=O)c1nc[nH]c1C(=O)NCCCCCNC(=O)OC(C)(C)C,-,-,13µM,-,-,-
Cc1ccc(S(=O)(=O)N2CCN(c3nc(-c4ccccc4)nc4ccccc34)CC2)cc1,-,.,-,-,-,.
Cc1ccc(N/N=C/c2ccc(F)c(F)c2)cc1Cl,.,.,.,?,-,.
COc1cc(C2C(C(=O)Nc3ccccc3C)=C(C)Nc3nc(SCc4cc(C)ccc4C)nn32)ccc1O (stereo not given),?,-,16.4µM,-,-,-
SMILES,A549 viability,Nrf2 ARE act,Nrf2 inh,ALOX12 inh,LDHA block,ERG-DNA inh
O=C(/C=C/c1ccncc1)c1ccc(N2CCOCC2)cc1,.,.,.,?,-,.
COc1ccc(CNC[C@H]2Cn3c(-c4ccc(Cl)cc4)cnc3CO2)cc1,.,.,.,44.7µM,.,.
CC(=O)C1=C(O)C(=O)N(c2ccc(Br)cn2)C1c1ccccc1[N+](=O)[O-] (stereo not given),-,-,-,?,-,-
Cc1cc(=O)c2ccccc2n1Cc1ccccc1,-,-,16µM,-,-,-
Cc1cccc(Nc2nc(N)c([N+](=O)[O-])c(N3CC(C)CC(C)C3)n2)c1 (stereo not given),20.6µM,-,16.4µM,-,-,-
COC(=O)c1c(-c2cccs2)csc1NC(=O)CN1CCOCC1,-,-,6.51µM,-,-,-
Cc1c(CCOC(=O)c2ccc(N3CCOCC3)c([N+](=O)[O-])c2)sc[n+]1CC#N,?,-,16.4µM,-,-,-
